The panel holds about 79,000 compounds, 15% with a hit somewhere; the sample as a whole holds those more often. A number with no mark means an inactive call. The source made the active and inactive calls. No stated cut-off is given here; in the data, active means growth inhibition above about 70%; inactive means the rest.
What was measured:
[1] = NCI Yeast Anticancer Drug Screen. Data for the rad52 strain (AID 147);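 further: 0% = growth of vehicle-treated control cultures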; details: S. cerevisiae rad52 mutant growth inhibition, active compounds read high
Outline: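 Genetically altered yeast (DNA damage repair defect) treated with compound; inhibition calculated relative to vehicle.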

[2] = NCI Yeast Anticancer Drug Screen. Data for the wt1 strain (AID 149);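 further: 0% = growth of vehicle-treated wt1 cultures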; details: S. cerevisiae wt1 strain (SPY 50644) growth inhibition, active compounds read high
Outline: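 wt1 strain grown with compound or vehicle; inhibition taken from the growth difference.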

[3] = NCI Yeast Anticancer Drug Screen. Data for the rad50EPP+ strain (AID 151);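 further: 0% = growth of vehicle-treated control cultures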; details: S. cerevisiae rad50 mutant strain, active compounds read high
Outline: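 Strain rad50EPP+; compound exposure; % growth inhibition vs vehicle.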

[4] = NCI Yeast Anticancer Drug Screen. Data for the mgt1 strain (AID 153); details: S. cerevisiae mgt1 mutant growth inhibition, active compounds read high
Outline: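 Read-out: yeast growth inhibition vs vehicle control. Strain mgt1, drawn from a panel altered in DNA damage repair or cell cycle control.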

[5] = NCI Yeast Anticancer Drug Screen. Data for the rad50 strain (AID 155);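 further: 0% = growth of vehicle-only cultures of the same strain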; details: S. cerevisiae rad50 strain growth inhibition, active compounds read high
Outline: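 DNA repair mutant yeast, compound exposure, growth read-out; inhibition is taken relative to vehicle.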

[6] = NCI Yeast Anticancer Drug Screen. Data for the mec2-1 strain (AID 157); details: S. cerevisiae mec2-1 strain, active compounds read high
Outline: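 Cells of the genetically defined mec2-1 yeast strain are incubated with test compound. Inhibition of growth is calculated against vehicle-treated controls.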

[7] = NCI Yeast Anticancer Drug Screen. Data for the rad14 strain (AID 159);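 further: 0% = growth of vehicle-treated control cultures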; details: S. cerevisiae rad14 strain growth inhibition, active compounds read high
Outline: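 DNA repair-defective yeast, compound-exposed; % growth inhibition derived by comparison with vehicle-treated controls.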

[8] = NCI Yeast Anticancer Drug Screen. Data for the sgs1 mgt1 strain (AID 161);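 further: 0% = growth of cultures given vehicle only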; details: S. cerevisiae sgs1 mgt1 strain, active compounds read high
Outline: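 Mutant yeast exposed to compound; growth scored against vehicle-only wells.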

[9] = NCI Yeast Anticancer Drug Screen. Data for the CLN2oe strain (AID 163);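 further: 0% = growth of vehicle-only control cultures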; details: S. cerevisiae CLN2oe strain, active compounds read high
Outline: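 Strain altered in cell-cycle control, incubated with compound; growth compared to solvent-treated controls.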

[10] = NCI Yeast Anticancer Drug Screen. Data for the cln2 rad14 strain (AID 165);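 further: 0% = growth equal to vehicle treated cultures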; details: S. cerevisiae cln2 rad14 strain, active compounds read high
Outline: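 The screen exposed genetically defined yeast (cln2 rad14) to test compounds and scored growth inhibition relative to vehicle-treated controls.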

[11] = NCI Yeast Anticancer Drug Screen. Data for the bub3 strain (AID 167); details: S. cerevisiae bub3 mutant strain, active compounds read high
Outline: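 In this screen, a yeast mutant lacking normal mitotic checkpoint function is challenged with compound. Relative growth versus vehicle gives the inhibition value.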

[12] = NCI Yeast Anticancer Drug Screen. Data for the wt2 strain (AID 169);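 further: 0% = growth of vehicle-treated yeast cultures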; details: S. cerevisiae wt2 strain growth inhibition, active compounds read high
Outline: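 Steps: yeast strain treated with compound; growth recorded; inhibition calculated relative to cultures given vehicle alone.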

[13] = NCI Yeast Anticancer Drug Screen. Data for the mlh1 strain (AID 171);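 further: 0% = growth of vehicle-treated control cultures of the same strain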; details: S. cerevisiae mlh1 strain growth inhibition, active compounds read high
Outline: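 Yeast screen: mutant strain plus compound, growth scored against vehicle control wells.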

[14] = NCI Yeast Anticancer Drug Screen. Data for the sgs1 strain (AID 173);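 further: 0% = growth of vehicle-only control cultures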; details: S. cerevisiae sgs1 mutant, active compounds read high
Outline: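 Inhibition of yeast growth served as the measure. The mutant strain was treated with each compound, and growth was normalised to cultures receiving vehicle alone.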

[15] = NCI Yeast Anticancer Drug Screen. Data for the mlh1 rad18 strain (AID 175); details: S. cerevisiae mlh1 rad18 strain growth inhibition, active compounds read high
Outline: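 Compound-treated yeast growth, normalised to vehicle controls. Strain bears defined DNA repair mutations.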

[16] = NCI Yeast Anticancer Drug Screen. Data for the rad18 strain (AID 177); details: S. cerevisiae rad18 mutant growth inhibition, active compounds read high
Outline: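 Inhibition values reflect reduced yeast growth compared with vehicle-treated controls, using a strain engineered with a DNA damage repair defect.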

[17] = at 5.0 µM (retest, dose inferred, filed as 0.5)
[18] = at 50.0 µM (retest, dose inferred, filed as 5.0)

## O=C1c2ccccc2-c2cc3ccccc3c(=O)n21
[1]; at 1.2 µM
  growth inhibition: 32%
[1]; at 3.7 µM
  growth inhibition: 64%
[1]; at 11.0 µM
  growth inhibition: 91% (active)
[1]; at 33.0 µM
  growth inhibition: 93% (active)
[1]; at 100.0 µM
  growth inhibition: 87% (active)
[2]; at 1.2 µM
  growth inhibition: -21%
[2]; at 3.7 µM
  growth inhibition: 0%
[2]; at 11.0 µM
  growth inhibition: 31%
[2]; at 33.0 µM
  growth inhibition: 58%
[2]; at 100.0 µM
  growth inhibition: 51%
[3]; at 1.2 µM
  growth inhibition: 41%
[3]; at 3.7 µM
  growth inhibition: 76% (active)
[3]; at 11.0 µM
  growth inhibition: 90% (active)
[3]; at 33.0 µM
  growth inhibition: 92% (active)
[3]; at 100.0 µM
  growth inhibition: 80% (active)
[4]; at 1.2 µM
  growth inhibition: 12%
[4]; at 3.7 µM
  growth inhibition: 2%
[4]; at 11.0 µM
  growth inhibition: 37%
[4]; at 33.0 µM
  growth inhibition: 71% (active)
[4]; at 100.0 µM
  growth inhibition: 76% (active)
[5]; at 1.2 µM
  growth inhibition: 32%
[5]; at 3.7 µM
  growth inhibition: 64%
[5]; [17]
  growth inhibition: 1%
[5]; at 11.0 µM
  growth inhibition: 88% (active)
[5]; at 33.0 µM
  growth inhibition: 89% (active)
[5]; [18]
  growth inhibition: 92% (active)
[5]; at 50.0 µM
  growth inhibition: 91.7% (active)
[5]; at 100.0 µM
  growth inhibition: 84% (active)
[6]; at 1.2 µM
  growth inhibition: 13%
[6]; at 3.7 µM
  growth inhibition: 19%
[6]; [17]
  growth inhibition: -14%
[6]; at 11.0 µM
  growth inhibition: 48%
[6]; at 33.0 µM
  growth inhibition: 70% (active)
[6]; [18]
  growth inhibition: 41%
[6]; at 50.0 µM
  growth inhibition: 85.3% (active)
[6]; at 100.0 µM
  growth inhibition: 77% (active)
[7]; at 1.2 µM
  growth inhibition: 11%
[7]; at 3.7 µM
  growth inhibition: 20%
[7]; at 11.0 µM
  growth inhibition: 42%
[7]; at 33.0 µM
  growth inhibition: 66%
[7]; at 100.0 µM
  growth inhibition: 69%
[8]; [17]
  growth inhibition: 9%
[8]; [18]
  growth inhibition: 46%
[8]; at 50.0 µM
  growth inhibition: 81% (active)
[9]; at 1.2 µM
  growth inhibition: 1%
[9]; at 3.7 µM
  growth inhibition: 4%
[9]; at 11.0 µM
  growth inhibition: 23%
[9]; at 33.0 µM
  growth inhibition: 51%
[9]; at 100.0 µM
  growth inhibition: 68%
[10]; [17]
  growth inhibition: 22%
[10]; [18]
  growth inhibition: 15%
[10]; at 50.0 µM
  growth inhibition: 14.3%
[11]; at 1.2 µM
  growth inhibition: 3%
[11]; at 3.7 µM
  growth inhibition: 2%
[11]; [17]
  growth inhibition: -2%
[11]; at 11.0 µM
  growth inhibition: 10%
[11]; at 33.0 µM
  growth inhibition: 68%
[11]; [18]
  growth inhibition: 56%
[11]; at 50.0 µM
  growth inhibition: 84.5% (active)
[11]; at 100.0 µM
  growth inhibition: 72% (active)
[12]; at 1.2 µM
  growth inhibition: 4%
[12]; at 3.7 µM
  growth inhibition: 9%
[12]; at 11.0 µM
  growth inhibition: 31%
[12]; at 33.0 µM
  growth inhibition: 73% (active)
[12]; at 100.0 µM
  growth inhibition: 73% (active)
[13]; at 1.2 µM
  growth inhibition: 4%
[13]; at 3.7 µM
  growth inhibition: 19%
[13]; at 11.0 µM
  growth inhibition: 66%
[13]; at 33.0 µM
  growth inhibition: 74% (active)
[13]; at 100.0 µM
  growth inhibition: 63%
[14]; at 1.2 µM
  growth inhibition: 22%
[14]; at 3.7 µM
  growth inhibition: 14%
[14]; at 11.0 µM
  growth inhibition: 47%
[14]; at 33.0 µM
  growth inhibition: 76% (active)
[14]; at 100.0 µM
  growth inhibition: 77% (active)
[15]; [17]
  growth inhibition: -13%
[15]; [18]
  growth inhibition: 63%
[15]; at 50.0 µM
  growth inhibition: 81% (active)
[16]; at 1.2 µM
  growth inhibition: -22%
[16]; at 3.7 µM
  growth inhibition: -17%
[16]; at 11.0 µM
  growth inhibition: 28%
[16]; at 33.0 µM
  growth inhibition: 63%
[16]; at 100.0 µM
  growth inhibition: 59%

— PubChem BioAssay (NCI)
